Drawing on PubChem BioAssay (Tox21), this text covers Potency for 21 compounds.

Inconclusive results are not listed. Active and inactive are the calls of the source. Unless noted, calls come from the whole dose curve; as a rule, active = well fitted curve in the direction sought with a large enough effect in the repeat runs; inconclusive = weak or mixed curves; inactive = no such curve, though single readings can be large; an effect the other way counts as inactive or inconclusive. Non-standard residues stand in square brackets, D forms with d. Residues, ends and D or L forms follow the SMILES beside them. pGlu = O=C1CC[C@@H](C(=O)O)N1; Thz = O=C(O)[C@@H]1CSCN1

A short description of assay [1]: qHTS assay for small molecule agonists of the p53 signaling pathway (AID 651631; calls by dose curve; note: nearly all actives have a fitted effect of over 15% in size; note: potency is the fitted concentration of half-maximal effect). Summed up:
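Read-out is beta-lactamase FRET fluorescence measured 2 h after substrate addition at room temperature, in HCT-116 cells with a p53 response element-driven reporter exposed to compounds for 16 h at 37 °C.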
(In general: Quantitative high-throughput screening tests each substance at several concentrations.)

Assay [2] can be described thus: qHTS assay for small molecules that induce genotoxicity in human embryonic kidney cells expressing luciferase-tagged ATAD5 (AID 651632). Note: nearly all actives have a fitted effect of over 15% in size. Summed up:
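Luminescent reporter readout, HEK293T ATAD5-luc line: 16 hr drug exposure (37C, 5% CO2) followed by Amplite, 30 min RT.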

Assay [3] can be described thus: qHTS assay for small molecule agonists of the p53 signaling pathway - cell viability (AID 651633; calls by dose curve;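 note: p53RE-bla HCT reporter cells with a stable beta-lactamase p53 reporter; series mostly up to about 83 µM; nearly all actives have a fitted effect of over 30% in size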). In short, it runs like this: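 Viability counter-read: CellTiter-Glo luminescence (30 min, room temperature) in the same p53RE-bla plates. These plates had been exposed to compounds for 16 h at 37 C.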
Assay [4] can be described thus: qHTS assay for small molecules that induce genotoxicity in human embryonic kidney cells expressing luciferase-tagged ATAD5 - cell viability (AID 651634; calls by dose curve; note: nearly all actives have a fitted effect of over 25% in size). In short, it runs like this: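 Viability read: CellTiter-Fluor fluorescence, 30 min at 37C. Cells: HEK293T, luciferase-tagged ATAD5. Exposure: 15.5 hr, 37C, 5% CO2, compound or DMSO vehicle.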
Assay [5] can be described thus: qHTS assay for small molecule disruptors of the mitochondrial membrane potential - cell viability (AID 720634; calls by dose curve;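 note: human HepG2 liver cancer cells; series mostly up to about 83 µM; nearly all actives have a fitted effect of over 20% in size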). In short, it runs like this:
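HepG2, 1 hr compound, 37 C. ATP luminescence via CellTiter-Glo, 30 min RT, same well as m-MPI.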

The nature of assay [6]: qHTS assay to test for compound auto fluorescence at 590 nm (red) in HepG2 cells (AID 720674). In short, it runs like this:
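1 hr compound incubation on HepG2 cells, 37 C, 5% CO2; plate read ex 540 nm / em 590 nm; intensities reported as Rose Bengal sodium equivalents.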

The nature of assay [7]: qHTS assay to test for compound auto fluorescence at 535 nm (green) in HepG2 cells (AID 720675).
Assay [8] in a line: qHTS assay to test for compound auto fluorescence at 460 nm (blue) in HEK293 cells (AID 720678). In short, it runs like this:
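HEK293 cells (2,000/well, medium with 10% dialyzed FBS) attached 4-5 hr, then exposed to compound overnight at 37C, 5% CO2. Blue fluorescence read at 405/460 nm, with triamterene as reference fluorophore.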

The nature of assay [9]: qHTS assay to test for compound auto fluorescence at 590 nm (red) in HEK293 cells (AID 720679). In short, it runs like this: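 HEK293 cells (2,000/well, 10% dialyzed FBS) attached 4-5 hr, then dosed with compound or DMSO and incubated overnight at 37C, 5% CO2. Red fluorescence read at 540/590 nm, Rose Bengal sodium as reference fluorophore.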

For the compound `OC[C@H]1O[C@@H](O[C@H]2[C@H](O)[C@@H](O)[C@H](O)O[C@@H]2CO)[C@H](O)[C@@H](O)[C@@H]1O`, the Potency entry in assay [1], in assay [2], in assay [3], in assay [4], in [5] and in assay [6] was “inactive” throughout. Moreover, the Potency entry in [7], in assay [8] and in assay [9] was “inactive” in each case.

With `CC[C@H]1NC(=O)[C@@H](NC(=O)c2ncccc2O)[C@@H](C)OC(=O)[C@H](c2ccccc2)NC(=O)[C@@H]2CC(=O)CCN2C(=O)[C@H](Cc2ccccc2)N(C)C(=O)[C@@H]2CCCN2C1=O`, the Potency entry in assay [1], in assay [2], in [3], in [4], in [5] and in assay [6] was “inactive” in each case. Besides, the Potency result in assay [7], in assay [8] and in assay [9] was “inactive” each time.

On to `COc1cc2[nH]c(C)c(CCN3CCN(c4ccccc4)CC3)c2cc1OC`, for which the Potency entry in assay [1], in [2], in assay [3], in [4], in assay [5] and in assay [6] was “inactive” throughout. The Potency entry in assay [7], in assay [8] and in [9] was “inactive” throughout.

Turning to `O=C(O)c1nc(=O)[nH]c(=O)[nH]1`, the Potency result in [1], in assay [2], in [3], in assay [4], in assay [5] and in assay [6] was “inactive” throughout. Further, the Potency result in assay [7], in [8] and in assay [9] was “inactive” each time.

As for `CCC(C)[C@@H](N)C(=O)O` (some centres undefined), the Potency entry in [1], in assay [2], in assay [3], in assay [4], in assay [5] and in assay [6] was “inactive” in each case. In addition, the Potency entry in [7], in assay [8] and in assay [9] was “inactive” in each case.

On to `O=C(O)CCC/C=C\C[C@@H]1[C@@H](/C=C/[C@@H](O)COc2cccc(Cl)c2)[C@H](O)C[C@@H]1O`, for which the Potency entry in [1], in assay [2], in assay [3], in [4], in [5] and in assay [6] was “inactive” in each case. The Potency entry in assay [7], in assay [8] and in assay [9] was “inactive” each time.

Take `O=C1CCC(=O)N1CO`: the Potency entry in assay [1], in assay [2], in assay [3], in assay [4], in assay [5] and in [6] was “inactive” throughout. The Potency entry in assay [7], in [8] and in assay [9] was “inactive” throughout.

As to `Cc1ccccc1OCC(O)CNCCOc1ccc(C(N)=O)cc1` (centres undefined), the Potency entry in assay [1], in assay [2], in [3], in assay [4], in assay [5] and in [6] was “inactive” in each case. Also, the Potency result in assay [7], in assay [8] and in assay [9] was “inactive” each time.

For the compound `CCOC(=O)c1cc(-c2ccccc2)nc2ccc(C)cc12`, the Potency result in [1], in assay [2], in assay [3], in assay [4], in assay [5] and in assay [6] was “inactive” in each case. In addition, the Potency entry in assay [7], in assay [8] and in [9] was “inactive” throughout.

On to `CS(=O)(=O)c1ccc(C2=C(c3ccccc3)C(=O)OC2)cc1`, for which the Potency result in [1], in assay [2], in assay [3], in assay [4], in [5] and in assay [6] was “inactive” in each case. For the same compound, the Potency entry in assay [7], in assay [8] and in assay [9] was “inactive” in each case.

Regarding `C[C@@H](O)[C@H]1C(=O)N2C(C(=O)[O-])=C(SC3Cn4cnc[n+]4C3)[C@H](C)[C@H]12` (some centres undefined), the Potency entry in [1], in [2], in [3], in assay [4], in [5] and in assay [6] was “inactive” each time. Also, the Potency result in assay [7], in assay [8] and in assay [9] was “inactive” in each case.

`C=CCSSSCC=C`: the Potency in assay [1] is 9.44 µM (active). For the same compound, the Potency result in [2], in assay [3], in [4], in assay [5], in assay [6] and in assay [7] was “inactive” each time. The Potency entry in [8] and in assay [9] was “inactive” each time.

Turning to `CC(=O)Oc1cccc(C(=O)O)c1OC(C)=O`, the Potency result in assay [1], in assay [2], in assay [3], in assay [4], in [5] and in assay [6] was “inactive” in each case. In addition, the Potency result in assay [7], in assay [8] and in [9] was “inactive” in each case.

Take `O=C(NNCS(=O)(=O)O)c1ccncc1`: the Potency entry in assay [1], in assay [2], in [3], in assay [4], in assay [5] and in assay [6] was “inactive” each time. Besides, the Potency result in assay [7], in [8] and in assay [9] was “inactive” in each case.

For the compound `CC1(C)S[C@@H]2[C@H](NC(=O)C(C(=O)O)c3ccsc3)C(=O)N2[C@H]1C(=O)O` (some centres undefined), the Potency entry in assay [1], in [2], in [3], in assay [4], in assay [5] and in assay [6] was “inactive” each time. Moreover, the Potency entry in assay [7], in assay [8] and in [9] was “inactive” in each case.

For `O=C1CC[C@@H](C(=O)N2CSC[C@H]2C(=O)O)N1` ([pGlu]-[Thz]-OH), the Potency result in assay [1], in assay [2], in assay [3], in assay [4], in assay [5] and in assay [6] was “inactive” throughout. Besides, the Potency result in assay [7], in assay [8] and in assay [9] was “inactive” throughout.

As for `CO/N=C(\C(=O)N[C@@H]1C(=O)N2C(C(=O)OCOC(=O)C(C)(C)C)=C(/C=C\c3scnc3C)CS[C@H]12)c1csc(N)n1`, the Potency entry in assay [1], in [2], in assay [3], in assay [4], in assay [5] and in assay [6] was “inactive” in each case. Besides, the Potency result in assay [7], in assay [8] and in assay [9] was “inactive” throughout.

As to `Cc1nnc(C(C)C)n1C1C[C@H]2CC[C@@H](C1)N2CC[C@H](NC(=O)C1CCC(F)(F)CC1)c1ccccc1` (some centres undefined), the Potency result in assay [1], in [2], in assay [3], in assay [4], in [5] and in assay [6] was “inactive” throughout. Further, the Potency entry in assay [7], in [8] and in assay [9] was “inactive” in each case.

`O=C(O)c1cccc(/C=C2/C[C@@H]3[C@@H](/C=C/[C@@H](O)C4CCCCC4)[C@H](O)C[C@@H]3O2)c1`: the Potency result in assay [1], in assay [2], in assay [3], in assay [4], in [5] and in assay [6] was “inactive” throughout. In addition, the Potency result in assay [7], in assay [8] and in [9] was “inactive” in each case.

For `C/C=C(/CC[C@@H](C)[C@H]1CC[C@H]2C3=CC[C@H]4[C@H](C)[C@@H](O)CC[C@]4(C)[C@H]3CC[C@]12C)C(C)C`, the Potency entry in assay [1], in assay [2], in assay [3], in assay [4], in assay [5] and in [6] was “inactive” in each case. For the same compound, the Potency entry in assay [7], in assay [8] and in [9] was “inactive” each time.

Take `CC(C)[C@@H]1CC[C@@H](C)C[C@H]1OC(=O)c1ccccc1O`: the Potency entry in [1], in assay [2], in [3], in assay [4], in [5] and in assay [6] was “inactive” in each case. The Potency result in assay [7], in assay [8] and in assay [9] was “inactive” throughout.
